# Reference: PubChem BioAssay (NCI)
# The panel holds about 83,000 compounds, 20% with a hit somewhere; the sample as a whole holds those more often.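 Method: cells in 96-well plates; compound added at one concentration; 48 h incubation; percent growth measured; values under 10 scored active.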 Values without a mark were called inactive. Calls of active or inactive are those of the source.
# Legend:
# Experiment in all cases: NCI-60 one-dose screen, 48 h (100 = growth as untreated, 0 = no growth, -100 = all killed)
# Details in all cases: 10 µM unless noted
# DU-145 prostate = tested on: DU-145 prostate
# K-562 leukemia = tested on: K-562 leukemia
# MALME-3M melanoma = tested on: MALME-3M melanoma
# MDA-MB-231 breast = tested on: MDA-MB-231 breast
# RXF 393 renal = tested on: RXF 393 renal
# SF-268 CNS = tested on: SF-268 CNS
# SF-295 CNS = tested on: SF-295 CNS
# SF-539 CNS = tested on: SF-539 CNS
# UACC-257 melanoma = tested on: UACC-257 melanoma
# M14 melanoma = tested on: M14 melanoma
# HCT-15 colon = tested on: HCT-15 colon
# HT29 colon = tested on: HT29 colon
# SNB-75 CNS = tested on: SNB-75 CNS
# SNB-19 CNS = tested on: SNB-19 CNS
# U251 CNS = tested on: U251 CNS
# PC-3 prostate = tested on: PC-3 prostate
# SK-MEL-5 melanoma = tested on: SK-MEL-5 melanoma
# UACC-62 melanoma = tested on: UACC-62 melanoma
# LOX IMVI melanoma = tested on: LOX IMVI melanoma
# SK-MEL-28 melanoma = tested on: SK-MEL-28 melanoma
Structure (SMILES),growth (DU-145 prostate),growth (K-562 leukemia),growth (MALME-3M melanoma),growth (MDA-MB-231 breast),growth (RXF 393 renal),growth (SF-268 CNS),growth (SF-295 CNS),growth (SF-539 CNS),growth (UACC-257 melanoma),growth (M14 melanoma),growth (HCT-15 colon),growth (HT29 colon),growth (SNB-75 CNS),growth (SNB-19 CNS),growth (U251 CNS),growth (PC-3 prostate),growth (SK-MEL-5 melanoma),growth (UACC-62 melanoma),growth (LOX IMVI melanoma),growth (SK-MEL-28 melanoma)
O=C(/C=C/c1ccco1)Nc1ncc(Cc2ccc(F)cc2)s1,19%,10.8%,59%,45.5%,12.7%,54.9%,11.7%,-21.3% (active),45.2%,16.7%,15.3%,7.2% (active),19.9%,48%,22.6%,30.2%,25.9%,16.8%,28.9%,48%
N#C/C(=N\Nc1ccccc1)C(=O)Nc1cc(-c2ccccc2)nn1-c1ccccc1,51.5%,25.9%,4.67% (active),26.1%,36.9%,22.9%,11.4%,40.4%,12.3%,33.7%,13.1%,31.5%,68.2%,14.6%,8.34% (active),10%,-27.5% (active),14.2%,52.9%,44.9%
COc1cc2cc(Oc3ccc(NC(=O)Nc4ccc(Cl)c(Cl)c4)cc3)c(C)nc2cc1OCCN1CCCCC1,97%,-35.7% (active),13.9%,91.4%,73.7%,92%,99.1%,86.8%,93.6%,-33.4% (active),71.6%,19.9%,96.8%,99.3%,53.2%,-30.2% (active),89%,106%,99.1%,98.2%
CC(=O)O[C@H]1C[C@@]2(C)[C@@H](C[C@@H](O)[C@H]3[C@@]4(C)CC[C@H](N5CCCC5)[C@@H](C)[C@@H]4CC[C@@]32C)/C1=C(\CCC=C(C)C)C(=O)O,105%,14.8%,95.6%,109%,98.9%,98.9%,96.3%,96.1%,98.1%,92.2%,94.5%,103%,97.7%,99.6%,99.5%,92.8%,96.2%,94.9%,97%,92.9%
Nc1ncnc2c1N=C(c1ccc([N+](=O)[O-])cc1)CC(c1ccc3c(c1)OCO3)N2 (stereo not given),94.6%,93.4%,107%,75%,75.6%,90.1%,67.5%,85.7%,116%,119%,103%,97.3%,69.1%,83.6%,89%,72.6%,80.2%,77.9%,85.3%,108%
CCCn1cnc2c(c1=N)C(c1ccc(Cl)cc1)c1sc3c(F)cccc3c1O2 (stereo not given),82.2%,29.1%,49.8%,69.7%,72%,83.8%,93.8%,85.6%,105%,70.7%,40.9%,20.8%,90.2%,87.5%,59.8%,65.8%,63.7%,85.4%,82.3%,80.1%
C=CC(=O)Nc1ccc2ncnc(Nc3cccc(NS(=O)(=O)CCC)c3Cl)c2c1,37.8%,67.2%,7.81% (active),24.3%,15.1%,48%,72.9%,44.4%,5.07% (active),19.6%,67.9%,7.98% (active),8.28% (active),49%,52.5%,68%,52.4%,6.45% (active),40.7%,15%
Cc1c(-c2cnc3ccc(Cl)cc3c2C(=O)O)nnn1-c1ccc(Cl)cc1,114%,101%,99.6%,85.8%,122%,111%,97.7%,99.6%,95.9%,69.8%,104%,101%,95.3%,93.1%,97.3%,98.5%,106%,82.5%,98.8%,105%
COc1ccccc1-c1nc2ccc3[nH]ncc3c2c2c1CCCC2,73.5%,83.3%,99.2%,62.4%,51.2%,55.6%,70.5%,50.5%,86.4%,76.3%,88.6%,67.5%,38.3%,85.6%,96.7%,82%,83.4%,71.3%,80.5%,89.2%
C=C1CC[C@@H]2[C@](C)(COC(C)=O)[C@H](OC(C)=O)CC[C@@]2(C)[C@@H]1CC(Nc1ccc(S(=O)(=O)Nc2nccc(C)n2)cc1)C1=CCOC1=O (stereo not given in full),38.5%,3.62% (active),-0.704% (active),13.3%,-38.3% (active),43.2%,78.6%,-62.7% (active),48.5%,11.2%,-42% (active),-28.2% (active),9.66% (active),53.6%,14.6%,41.5%,45%,24.2%,-72.9% (active),-7.05% (active)
Cc1c(C)c2c(c(C)c1OC(=O)CCC(=O)[O-])CCC(C)(CCCCCCCCCCC[P+](c1ccccc1)(c1ccccc1)c1ccccc1)O2 (stereo not given),-54.1% (active),6.14% (active),-83.6% (active),-34.2% (active),-78.3% (active),-61.3% (active),-87.4% (active),-69.1% (active),-54.2% (active),-60.3% (active),2.7% (active),6.17% (active),-31.5% (active),-42.4% (active),-70.1% (active),-31.9% (active),-98.3% (active),-54.1% (active),-91.4% (active),-77.3% (active)
COc1ccc(C(=O)C2OC3=C(C(=O)CC(C)(C)C3)C2c2cccc(Oc3ccccc3)c2)cc1 (stereo not given),102%,87.2%,112%,87.5%,101%,92.5%,97.1%,94.5%,91%,98.7%,89.3%,91.1%,86.9%,92.8%,88.9%,81.3%,90.7%,72.6%,92.3%,103%
O=C1C(Nc2ccc(Br)cc2)=C(I)C(=O)c2ncccc21,20.5%,5.98% (active),-6.23% (active),6.88% (active),45.8%,46.2%,86.6%,15.3%,49.3%,10.4%,6.76% (active),54.7%,26.4%,68.3%,32%,39.3%,-17.7% (active),9.48% (active),-3% (active),63.7%
COc1cc(C(=O)n2nc(NCCCc3ccccc3)c3cc(N)ccc32)cc(OC)c1OC,106%,88.9%,100%,83.1%,101%,96.7%,81%,93.1%,120%,93.6%,90.8%,91.8%,85.2%,101%,100%,79%,89.4%,92.2%,79.9%,96.4%
CN1CCN(Cc2ccc(NC(=O)c3cncc(C#Cc4c(N)ncc5ccccc45)c3)cc2C(F)(F)F)CC1,-95.6% (active),-37% (active),-84.8% (active),-88.7% (active),-97% (active),-65.1% (active),-59.9% (active),-97% (active),-72.2% (active),-73.9% (active),-71.7% (active),-70.1% (active),-94.4% (active),-82% (active),-98.7% (active),-57.8% (active),-91.9% (active),-93.8% (active),-94.3% (active),-83.2% (active)
